# Results from PubChem BioAssay (EPA / NIEHS).
# “And” between values parts separate entries of the source, which are not always exact repeats. Identical values can stand only once. Results filed as inconclusive are left out. The source made the active and inactive calls. Rule for the calls, unless noted: active = hit-call score of the fitted dose curve at least 0.9, where 1 is the maximum; inconclusive = response in the unintended direction; inactive = score below 0.9.
# Legend:
# [1] = CCTE_Harrill_HTTr_Viability_MCF7: CCTE's 6-hour Cell Viability Assessment for the High-Throughput Transcriptomics (HTTr) Platform, in MCF-7 cells cultured in DMEM + 10% fetal bovine serum, Harrill Lab (AID 2284010; active = hit-call score of the fitted dose curve at least 0.9, where 1 is the maximum; inactive = score below 0.9)
# Summary of the method: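 Cells were dosed with chemicals in an eight-point dilution series, imaged 6 hours later for propidium iodide uptake, and the endpoint was analyzed by bidirectional fitting against DMSO as negative control.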
# [2] = CCTE_Harrill_HTTr_Apoptosis_MCF7: CCTE's 6-hour Apoptosis Assessment for the High-Throughput Transcriptomics (HTTr) Platform, in MCF-7 cells cultured in DMEM + 10% fetal bovine serum, Harrill Lab (AID 2284011; active = hit-call score of the fitted dose curve at least 0.9, where 1 is the maximum; inactive = score below 0.9)
# Summary of the method: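 MCF-7 (DMEM + 10% FBS), 384-well; 8-pt dilution series, 6 h chemical exposure; caspase-3/7 activation via CellEvent Caspase 3/7 Green, HCI; bidirectional fit vs DMSO.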
# [3] = CCTE_Harrill_HTTr_CellCount_MCF7: CCTE's Cell Proliferation Assessment for the High-Throughput Transcriptomics (HTTr) Platform, Harrill Lab (AID 2284012);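 note: count of Hoechst-stained nuclei per well by high-content imaging in MCF-7 cells; cells exposed to compound for six hours; intended direction is loss of nuclei count meaning fewer cells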
# Summary of the method: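 Chemicals in eight-point dilution series are added to MCF-7 cells for six hours, nuclei are stained with Hoechst and imaged, and per-well nuclei counts are fitted in both directions relative to DMSO controls.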
# [4] = molecular target: Nucleoli Translocation, AR (gene 367) (UniProt P10275); assay: UPITT_HCI_U2OS_AR_TIF2_Nucleoli_Agonist: University of Pittsburgh U2OS Androgen Receptor-Transcriptional Intermediary Factor 2 (AR-TIF2) Agonism High Content Imaging Assay for Nucleoli Translocation (AID 2283998)
# Sequence of Nucleoli Translocation, AR (gene 367) (P10275 whole entry, looked up): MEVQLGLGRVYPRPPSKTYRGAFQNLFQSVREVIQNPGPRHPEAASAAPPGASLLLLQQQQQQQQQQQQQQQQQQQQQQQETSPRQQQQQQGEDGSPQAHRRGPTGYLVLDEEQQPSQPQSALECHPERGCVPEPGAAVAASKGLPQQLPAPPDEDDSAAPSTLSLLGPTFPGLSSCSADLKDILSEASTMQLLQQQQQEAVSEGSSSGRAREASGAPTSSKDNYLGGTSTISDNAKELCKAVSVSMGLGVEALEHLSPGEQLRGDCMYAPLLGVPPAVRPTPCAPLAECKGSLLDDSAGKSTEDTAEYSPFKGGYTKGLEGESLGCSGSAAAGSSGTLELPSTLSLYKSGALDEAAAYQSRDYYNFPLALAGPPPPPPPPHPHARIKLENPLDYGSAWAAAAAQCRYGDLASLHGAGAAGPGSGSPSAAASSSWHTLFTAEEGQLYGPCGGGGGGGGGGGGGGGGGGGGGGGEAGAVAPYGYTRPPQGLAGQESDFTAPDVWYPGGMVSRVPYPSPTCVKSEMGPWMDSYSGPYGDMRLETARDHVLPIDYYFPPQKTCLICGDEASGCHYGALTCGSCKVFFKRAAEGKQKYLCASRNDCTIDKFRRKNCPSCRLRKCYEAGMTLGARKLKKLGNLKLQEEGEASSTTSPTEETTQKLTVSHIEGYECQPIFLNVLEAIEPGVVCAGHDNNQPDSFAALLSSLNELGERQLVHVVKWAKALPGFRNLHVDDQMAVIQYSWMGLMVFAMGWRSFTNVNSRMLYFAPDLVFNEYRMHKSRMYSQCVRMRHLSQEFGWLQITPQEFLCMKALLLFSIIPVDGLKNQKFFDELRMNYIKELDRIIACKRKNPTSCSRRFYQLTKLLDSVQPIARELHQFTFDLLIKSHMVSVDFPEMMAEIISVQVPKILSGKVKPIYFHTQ
# Summary of the method: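 Readout is red (AR-RFP) fluorescence localized to nucleoli, measured by high-content imaging and analysed for increase relative to DMSO. Compound series spanned 0.195 to 50 uM final in 0.5% DMSO.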
# [5] = molecular target: Ratio of Nucleoli Translocation and Cytoplasm, AR (gene 367) (UniProt P10275); assay: UPITT_HCI_U2OS_AR_TIF2_Nucleoli_Cytoplasm_Ratio_Agonist: University of Pittsburgh U2OS Androgen Receptor-Transcriptional Intermediary Factor 2 (AR-TIF2) Agonism High Content Imaging Assay for Ratio of Nucleoli Translocation and Cytoplasm (AID 2284000);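 note: hits raise the red nucleolar to cytoplasm ratio above vehicle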
# Sequence of Ratio of Nucleoli Translocation and Cytoplasm, AR (gene 367) (P10275 whole entry, looked up, the tested form may be a part): as the sequence (P10275 whole entry, looked up) above
# Summary of the method: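 Read-out first: nucleolar-to-cytoplasm ratio of red (AR-RFP) signal, quantified by high-content imaging in U2OS cells co-expressing TIF2-GFP. Activity is scored as signal increase over DMSO. Single-point screening used 20 uM final (0.2% DMSO).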
# DIO1 (gene 1733) = assay: CCTE_GLTED_hDIO1: CCTE's human Deiodinase 1 (DIO1) Inhibition Assay, Great Lakes Toxicology and Ecology Division (GLTED) Lab (AID 2283987);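 note: isolated human DIO1 enzyme in a cell-free setup rather than cells; enzyme activity read as free iodide liberated from substrate via Sandell-Kolthoff colorimetry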
# Summary of the method: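 Inhibition of human deiodinase 1 is scored as reduced iodide liberation after a 3 h enzyme–chemical incubation, detected colorimetrically by the Sandell-Kolthoff reaction against DMSO controls.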
# [6] = molecular target: Ratio of Nucleoli Translocation and Cytoplasm, AR (gene 367) (UniProt P10275); assay: UPITT_HCI_U2OS_AR_TIF2_Nucleoli_Cytoplasm_Ratio_Antagonist: University of Pittsburgh U2OS Androgen Receptor-Transcriptional Intermediary Factor 2 (AR-TIF2) Antagonism High Content Imaging Assay for Ratio of Nucleoli Translocation and Cytoplasm (AID 2283999);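 note: antagonists lower the DHT-driven ratio of nucleolar to cytoplasmic red signal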
# Summary of the method: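 Human osteosarcoma U2OS line, AR fused to RFP, coactivator TIF2 fused to GFP. Cpds 20 uM final, 0.2% DMSO (screen); 0.195–50 uM final, 0.5% DMSO (CRC). Endpoint: nucleoli/cytoplasm red signal ratio, DHT as baseline, loss-of-signal antagonist mode.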
# [7] = TOX21_TR_RXR_BLA_Agonist_Followup_viability: Viability Assessment in the Tox21 Thyroid Hormone Receptor beta Retinoid X Receptor alpha (RXRa) Agonism Beta-lactamase (BLA) Follow-Up Assay (AID 2283970)
# Summary of the method: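 Cells: HEK293T RXRa-UAS-bla, 2,500/well; medium phenol red-free DMEM + 2% charcoal-stripped FBS; 16h, 37C/5% CO2; qHTS concentration series. Read: CellTiter-Glo luminescence (ATP); bidirectional fit, DMSO = baseline.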
structure (smiles),measurement,setting,value
CN(N=O)C(=O)N[C@@H]1[C@@H](O)[C@H](O)[C@@H](CO)O[C@@H]1O,outcome,[1],inactive
same,outcome,[2],inactive
same,outcome,[3],inactive
CCCCC(CC)COC(=O)c1ccc(N(C)C)cc1 (stereo not given),outcome,[1],inactive
same,outcome,[2],inactive
O=S(=O)(O)c1ccc(Cl)cc1,outcome,[1],inactive
same,outcome,[2],inactive
CC(=O)CCC(C)C,outcome,[1],inactive
same,outcome,[2],inactive
same,outcome,[3],inactive
Cc1cccc(C)n1,outcome,[4],inactive
same,outcome,[5],inactive
same,outcome,[1],inactive
same,outcome,[2],inactive
same,outcome,[3],inactive
CCCCCCCC/C=C\CCCCCCCC(=O)N(C)CC(=O)O,AC50,DIO1 (gene 1733),95.4 µM (active)
same,outcome,[1],inactive
same,outcome,[2],inactive
same,outcome,[3],inactive
CCCCCCCC/C=C\CCCCCCCC(=O)OCC(O)CO (stereo not given),outcome,[4],inactive
same,outcome,[6],inactive
same,outcome,[5],inactive
CCCCCCCCCCCCCCCCC,outcome,[1],inactive
same,outcome,[2],inactive
CCC(Cc1c(I)cc(I)c(N)c1I)C(=O)O (stereo not given),outcome,[1],inactive
same,outcome,[2],inactive
CN(C)C(C)(C)CO,outcome,[1],inactive
same,outcome,[2],inactive
same,outcome,[3],inactive
CCOC(=O)C1CC(=O)C(=C(O)C2CC2)C(=O)C1 (stereo not given),outcome,[1],inactive
same,outcome,[2],inactive
CSc1ccc(O)cc1C,outcome,[1],inactive
same,outcome,[2],inactive
same,outcome,[3],inactive
CCc1ccc(C)nc1,outcome,[4],inactive
same,outcome,[6],inactive
same,outcome,[5],inactive
same,outcome,[1],inactive
same,outcome,[2],inactive
same,outcome,[3],inactive
C=CC(=O)OCC(F)(F)C(F)(F)C(F)(F)C(F)(F)C(F)(F)C(F)(F)C(F)(F)C(F)F,AC50,DIO1 (gene 1733),8.44 µM (active)
O=C1C=CC(=O)N1c1ccccc1,outcome,[4],inactive
same,AC50,[6],5.34 µM (active)
same,outcome,[5],inactive
Cc1cnccn1,outcome,[1],inactive
same,outcome,[2],inactive
same,outcome,[3],inactive
CCCCCCCCn1sc(Cl)c(Cl)c1=O,AC50,DIO1 (gene 1733),0.411 µM (active)
same,outcome,[1],inactive
same,outcome,[2],inactive
same,outcome,[3],inactive
CCN=c1cc2oc3cc(NCC)c(C)cc3c(-c3ccccc3C(=O)OCC)c-2cc1C,AC50,[4],12.9 µM (active)
same,AC50,[6],0.753 µM (active)
same,AC50,[5],13.6 µM (active)
same,AC50,[1],214 nM (active) and 159 nM (active)
same,AC50,[2],96.9 nM (active) and 51.2 nM (active)
same,outcome,[3],inactive
O=C(c1ccccc1)c1ccc(O)cc1O,outcome,[7],inactive
same,outcome,[1],inactive
same,outcome,[2],inactive
Cc1ccc(O)c(-n2nc3ccccc3n2)c1,outcome,[1],inactive
same,outcome,[2],inactive
same,outcome,[3],inactive
C=CC(=O)OCC(F)(F)C(F)(F)C(F)(F)COC(=O)C=C,AC50,DIO1 (gene 1733),19.6 µM (active)
CSc1ccc(Cl)cc1,outcome,[1],inactive
same,outcome,[2],inactive
COCCOCCC[Si](C)(O[Si](C)(C)C)O[Si](C)(C)C,AC50,[4],88.8 µM (active)
same,outcome,[6],inactive
same,outcome,[5],inactive
C[C@]12CC[C@H]3C(=CCc4cc(O)ccc43)[C@@H]1CCC2=O,outcome,[7],inactive
same,outcome,[4],inactive
same,AC50,[6],3.04 µM (active)
same,outcome,[5],inactive
same,outcome,[1],inactive
same,outcome,[2],inactive
same,outcome,[3],inactive
CCCCCCCCCCCCCC[P+](CCCC)(CCCC)CCCC,AC50,DIO1 (gene 1733),11.5 µM (active)
same,outcome,[4],inactive
same,AC50,[6],9.75 µM (active)
same,outcome,[5],inactive
